IL-1B inflam inh – qHTS for Inhibitors of Inflammasome Signaling: IL-1-beta AlphaLISA Primary Screen | 4.7% of 360,000 active | THP-1 LPS/ATP IL-1B secretion, AlphaLISA, 16 h; active compounds read low | activity change, % at 57.5 µM | AID 743279, 2014; in the data active means activity change below about -50%; inconclusive means mostly about -30% to -49%
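THP-1 cells pretreated 1 hr with compounds (up to 57.5 uM final), then stimulated with LPS (250 ng/mL final) plus ATP (1.25 mM final); secreted IL-1B measured by AlphaLISA after 16 hr, decreased signal indicating inhibition.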
DT40 TDP1 no CPT – qHTS for Inhibitors of human tyrosyl-DNA phosphodiesterase 1 (TDP1): qHTS in cells in absence of CPT | DT40 Tdp1-/- hTDP1 cells, no CPT, ATP luminescence, 48 h | 15% of 420,000 active | Potency, µM (highest dose often 46.2 µM), for the others: at the highest dose activity change, negative = growth inhibition, hits mostly inhibitors; further: potency means the concentration at half of the fitted maximal effect; nearly all actives have a fitted effect of over 55% in size
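DT40 Tdp1-/-;hTDP1 cells, no CPT (DMSO vehicle only), 400 cells/well; compounds pin-transferred; ≥48 hr, 37 °C; CellTiter-Glo 30 min RT dark, luminescence read.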
HT1080-NT tox – qHTS for induction of synthetic lethality in tumor cells producing 2HG: qHTS for the HT-1080-NT fibrosarcoma cell line; Potency, µM (doses to about 46.1 µM), without a hit: at the highest dose activity, negative = less viability, most hits filed as cytotoxic; HT-1080-NT fibrosarcoma viability, CellTiter-Glo ATP luminescence, 48 h; 1.6% of 360,000 active;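 further: NT is the 2HG producing partner of a matched IDH1 knockdown line; potency means the concentration at half of the fitted maximal effect; 0% = DMSO-treated cells and -100% = media-only wells without cells; nearly all actives have a fitted effect of over 55% in size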
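Viability by CellTiter-Glo luminescence after 48 h compound exposure at 37C of HT-1080-NT cells (750/well, RPMI, 5% FBS). % activity scaled between DMSO wells and medium-only wells, then curve-fitted and categorized by curve class.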
ELG1 repair inh – qHTS screen for small molecules that inhibit ELG1-dependent DNA repair in human embryonic kidney (HEK293T) cells expressing luciferase-tagged ELG1 | 2.3% of 330,000 active | HEK293T ELG1-luciferase reporter, luminescence, 16 h; DNA damage induced by 5-fluorouridine | Potency, µM (top dose mostly 46.1 µM), for the others: at the top dose activity change, negative = inhibition, usual class: inhibitors | AID 504467, 2011; further: potency means the concentration at half of the fitted maximal effect; nearly all actives have a fitted effect of over 55% in size
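Cells (2,000 per well) received 5-fluorouridine plus test compound or DMSO and were incubated 16 hr at 37 °C, 5% CO2. Luciferase activity was read by luminescence 30 min after ONE-Glo addition; signal suppression marked inhibition of damage-induced ELG1 function.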
HT1080 IDH1KD tx – qHTS for induction of synthetic lethality in tumor cells producing 2HG: qHTS for the HT-1080-IDH1KD cell line; HT-1080 IDH1 knockdown viability, ATP luminescence, 48 h; Potency, µM (doses to about 46.1 µM), for the others: at the highest dose activity, negative = toxicity, usual class: cytotoxic; 2% of 360,000 active; AID 686971, 2013;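 further: potency means the concentration at half of the fitted maximal effect; 0% = DMSO wells and -100% = cell-free medium wells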
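Assay cells: HT-1080 with IDH1 knockdown, 750 per well, RPMI/5% FBS. Exposure: 48 h at 37 °C following 2 h pre-incubation. Read: CellTiter-Glo luminescence; fitted concentration-response, curve class assigned.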
DT40 TDP1 CPT – qHTS for Inhibitors of human tyrosyl-DNA phosphodiesterase 1 (TDP1): qHTS in cells in presence of CPT | chicken DT40 Tdp1-/-;hTDP1 cells + 20 nM CPT, ATP luminescence, 48 h | Potency, µM (series often up to 46.2 µM), without a hit: top-dose activity change, negative = growth inhibition, hits mostly inhibitors | 12% of 420,000 active | AID 686979, 2013; further: potency means the concentration at half of the fitted maximal effect; nearly all actives have a fitted effect of over 55% in size
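Cell growth measured by CellTiter-Glo luminescence after a minimum 48 h, 37 C compound exposure with 20 nM CPT in Tdp1-knockout DT40 cells stably expressing hTDP1, seeded 400/well; qHTS titration format.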
Starred values were filed as active, the others as inactive; u = inconclusive; x = no result given; [ ] = remark or other dose. Sampled rows, rich in hits. Any-hit rate of the full collection: about 19%. Unless noted, the call rests on the fitted dose curve; in most records, active means well fitted curve in the direction sought with a large enough effect; inconclusive means small, poorly fitted or top-dose-only effect, or another doubt; inactive means no such curve, though single readings can be large; an effect the other way counts as inactive or inconclusive. Unless noted, on the % scale 0 is the no-effect control and ±100 the full control effect.

SMILES	IL-1B inflam inh	DT40 TDP1 no CPT	HT1080-NT tox	ELG1 repair inh	HT1080 IDH1KD tx	DT40 TDP1 CPT
O=C(Nc1ccccc1)Nc1ncc([N+](=O)[O-])s1	-87*	4.6µM*	9.2µM*	u	9.2µM*	6.5µM*
Cc1ccc(NS(=O)(=O)c2ccc(Br)s2)cc1S(=O)(=O)N1CCOCC1	23	-15%	-5%	-6%	-23%	7%
C[C@H](CO)N1C[C@H](C)[C@@H](CN(C)S(=O)(=O)c2cccc(F)c2)Oc2ncc(Br)cc2C1=O	12	u	-3%	x	0%	-28%
C[C@H]1COc2cccc(N(C)CCO)c2S(=O)(=O)N1	15	-16%	17%	x	8%	2%
Cc1ccnc2c1ccc1cccnc12	-86*	0.58µM*	u	u	u	1µM*
CN(c1ccccc1)c1nc(C#N)nc(N2CCOCC2)n1	x	10µM*	x	x	x	13µM*
N#Cc1cnn2ccc(-c3cc(N4CCOCC4)ccc3[N+](=O)[O-])nc12	-19	-18%	u	u	-12%	-12%
Cn1ccn(CCCCCCn2ccn(C)c2=S)c1=S	30	u	-4%	x	0%	-9%
CCN(C[C@H]1N[C@@](CC)(C(=O)OC)[C@H]2C(=O)N(Cc3ccccc3)C(=O)[C@@H]12)C(=O)Nc1ccc(C(F)(F)F)cc1	-108*	6.5µM*	2%	26%	5%	-9%
COc1c(C)cc(C(O)c2ncc(-c3ccccc3C(F)(F)F)[nH]2)cc1C (stereo not drawn)	-12	u	-16%	x	-15%	u
Cc1cnc(-n2ncc(C(=O)NC(C)(C)CO)c2-c2cccs2)nc1-c1ccc(F)cc1	x	u	x	x	x	-10%[9.04 µM]
CC1(C)SC2C(NC(=O)Cc3ccccc3)C(=O)N2C1C(=O)O (stereo not drawn)	x	4%	x	x	x	-21%
Cc1ccc(NC(=O)c2ccc(NC(=O)N3CCSc4ncccc43)cc2)cc1Cl	x	12µM*	x	x	x	16µM*
Cc1ccc(O)c(C(=O)c2cc(C(=O)NCCc3ccccc3)c(=O)n(CCc3ccccc3)c2)c1	-3	16µM*	8%	u	1%	u
CNc1nc2c(c(=O)n(C)c(=O)n2C)n1Cc1ccccc1	2	13µM*	-2%	-2%	-15%	u
CCOC(=O)C(CCSC)Nc1nc(Cl)nc(Nc2ccc(Cl)cc2)n1 (stereo not drawn)	4	u	-16%	x	-6%	-4%
CCOc1ccc(CNCCc2ccc(S(N)(=O)=O)cc2)cc1	-9	u	7%	-5%	17%	u
O=C(c1cccc(Br)c1)N1CCN(c2cnn(-c3ccccc3)c(=O)c2Cl)CC1	21	16µM*	-10%	-13%	-16%	u
Cc1cc(NS(=O)(=O)c2ccc(NC(=S)Nc3ccc(Cl)cc3C)cc2)no1	-8	0%	15%	1%	7%	14%
CCC(C)n1c(SCc2ccc([N+](=O)[O-])cc2)nc2ccsc2c1=O (stereo not drawn)	u	21µM*	-14%	u	-11%	23µM*
CC(=NNC(=S)N1CCCCC1)c1cccc(C)n1	0	0.018µM*	-22%	x	u	0.0092µM*
O=C(c1ccc2c(c1)N(Cc1c(F)cccc1Cl)C(=O)c1ccccc1S2)N1CCCC1	x	23µM*	x	x	x	u
CCOC(=O)[C@]12CCCC=C1N(Cc1ccc3c(c1)OCO3)C(=O)[C@H](CC(=O)NCCCN1CCCC1=O)C2	-16	-5%	7%	x	0%	1%
CCN(CC)CCOC[C@H]1O[C@@H](O)[C@H](OCCN(CC)CC)[C@@H](O)[C@@H]1O	x	-3%	x	x	x	-2%
COc1ccc(S(=O)(=O)NCCc2csc(-c3ccc(F)cc3)n2)cc1F	x	26µM*	x	x	x	23µM*
SMILES	IL-1B inflam inh	DT40 TDP1 no CPT	HT1080-NT tox	ELG1 repair inh	HT1080 IDH1KD tx	DT40 TDP1 CPT
CC(C)NC(=O)C1(C)Cc2c(-c3ccc(C(N)=O)cc3)ccnc2O1 (stereo not drawn)	5	4%	15%	x	10%	1%
COc1ccc(C(=O)c2oc3ccccc3c2NC(=O)c2cccc(OC)c2)cc1	x	-3%	x	x	x	-14%
CCCOc1ccccc1C(=O)N1CCC(c2nc3ccccc3s2)CC1	x	10µM*	x	x	x	23µM*
CC(C)(C)C1COc2ccccc2N1C(=O)c1cccc(Cl)c1 (stereo not drawn)	8	23µM*	24%	-8%	17%	u
COc1ccc(C2CC(c3cccs3)=NN2C(=O)CSC2=NN3CCCC(=O)N=C3S2)cc1 (stereo not drawn)	-24	u	-2%	-15%	0%	u
O=C1c2ccccc2C(Nc2cccc(C(F)(F)F)c2)N1Cc1ccco1 (stereo not drawn)	-5	16µM*	-24%	u	u	23µM*
CCSc1ccccc1C(=O)n1nnc2ccccc21	10	u	u	x	u	13µM*
OC(c1ccc(F)c(F)c1)c1nc(-c2ccc3c(c2)OCO3)cs1 (stereo not drawn)	-15	u	-8%	x	-25%	21µM*
CCCCCn1c(=O)[nH]c2cc(C(=O)Nc3ccc(F)c(F)c3)ccc2c1=O	x	u	x	x	x	-25%
Cc1ccccc1C(C(=O)NCc1ccco1)N(CC1CCCO1)C(=O)Cn1nnc2ccccc21 (stereo not drawn)	-14	-28%	-3%	u	13%	u
CCOC(=O)C1CCN(C(=O)Cn2c(=O)cc(C)c3c(C)nn(C)c32)CC1	x	18µM*	x	x	x	26µM*
CSc1ccccc1NC(=O)CN(C)CC(=O)Nc1ccc(Cl)cc1F	-8	u	-2%	u	-5%	23µM*
Nc1cccc(-n2nnnc2CN2CCOCC2)c1	-18	16µM*	17%	-9%	16%	u
